Molecules are shown by their SMILES. About 2,600 (0.84%) of roughly 310,000 compounds were called active.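 Rule for the calls: active = B-score over 3 SD under the library average, and starting fluorescence ratio not unusually high; inactive = the rest.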 Shown is part of a subset that was picked to be rich in actives.

For the assay, the target named is High affinity choline transporter 1 (Homo sapiens) (UniProt Q9GZV3). The experiment in a line: inhibitors of human choline transporter CHT (AID 488975).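 For B-score: choline stimulus applied at its EC90 after an EC20 pre-addition; B-score computed on integrated fluorescence ratio after choline addition.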 Conditions: CHT-expressing cells, membrane potential dye, choline response, at 10 µM; hits give low values.
Chain of High affinity choline transporter 1 (Homo sapiens) (Q9GZV3 whole entry, looked up): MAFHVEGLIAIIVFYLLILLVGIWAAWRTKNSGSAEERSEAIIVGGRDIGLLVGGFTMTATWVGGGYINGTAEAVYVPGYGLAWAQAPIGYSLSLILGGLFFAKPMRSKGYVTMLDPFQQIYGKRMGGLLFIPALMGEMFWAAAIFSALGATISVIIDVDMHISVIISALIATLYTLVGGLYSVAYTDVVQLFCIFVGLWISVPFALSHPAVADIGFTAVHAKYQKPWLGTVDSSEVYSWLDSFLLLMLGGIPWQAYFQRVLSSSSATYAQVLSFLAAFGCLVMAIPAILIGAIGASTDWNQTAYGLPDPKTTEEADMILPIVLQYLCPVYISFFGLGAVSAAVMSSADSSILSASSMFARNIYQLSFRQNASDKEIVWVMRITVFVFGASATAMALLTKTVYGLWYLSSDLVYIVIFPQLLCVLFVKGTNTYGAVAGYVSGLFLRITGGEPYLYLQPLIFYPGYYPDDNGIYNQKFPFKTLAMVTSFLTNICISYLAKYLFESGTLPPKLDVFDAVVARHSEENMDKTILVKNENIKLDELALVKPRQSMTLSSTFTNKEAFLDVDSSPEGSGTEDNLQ
`CC(OC(=O)c1ccc(S(=O)(=O)N2CCOCC2)cc1)c1ccccc1` (stereo not given): the B-score result is “inactive”. Turning to `CCOC(=O)c1cnc2nc(SCc3ccccc3Cl)[nH]n2c1=O`, the B-score result is “inactive”. For `CCOc1ccc(S(=O)(=O)Nc2ccc(C(=O)NCCCN3CCCC3=O)cc2)cc1` the value was “inactive”. Turning to `Cc1ccc(CSCC(N)C(=O)O)cc1` (stereo not given), the B-score result was “inactive”. With `COc1ccc(S(=O)(=O)N2CCCCC2)cc1NC(=O)c1cc([N+](=O)[O-])ccc1N1CCOCC1`, the B-score result was “inactive”. Under `CCC(C)c1ccc(O)c(/C=N/O)c1` (stereo not given) stands “inactive”; under `CCOC(=O)C1(CCOc2ccccc2)CCN(Cc2cc(OC)cc(OC)c2)CC1`, “inactive”. For `O=c1c2ccccc2nnn1CSc1nc2sc3c(c2c(=O)n1CC1CCCO1)CCC3` (stereo not given) the value was -11.3 (active); for `CN(C)c1ccc(CNC(=O)CN2C(=O)COc3ccc(S(=O)(=O)N4CCCC4)cc32)cc1`, “inactive”; for `COC(=O)c1ccc(SCc2ccccc2)nc1`, “inactive”. For `O=C(CCc1ccccc1)NNC(=O)c1ccc(Br)cc1` the value was “inactive”.

Consider `COC(=O)C(C(=O)Nc1cccc(Cl)c1C)C1CCCC1` (stereo not given), for which the B-score was -5.46 (active). Under `COc1ccccc1C(=O)Nc1ccccc1C(=O)Nc1ccccc1` stands “inactive”; under `Cc1ccc(-c2nn(-c3ccccc3)cc2C(=O)NCCCN2CCCC2=O)cc1`, “inactive”.

Consider `Cc1ccc(S(=O)(=O)CCC(=O)Nc2nnc(CC(C)C)s2)cc1`, for which the B-score entry is “inactive”. For the molecule `CN(C)C1=NC[C@H](Cc2ccccc2)N1CCc1ccc(F)cc1`, the B-score entry is “inactive”.

Regarding `CCN1C(=O)[C@H]2[C@@H](c3ccc(-c4ccc(OC)cc4)cc3)N[C@@](Cc3ccccc3)(C(=O)OC)[C@H]2C1=O`, the B-score result was “inactive”.

With `CCc1nccn1S(=O)(=O)c1cccc([N+](=O)[O-])c1`, the B-score entry is “inactive”. For `O=C1c2ccccc2C(=O)c2c1cccc2N1CCN(C/C=C/c2ccccc2)CC1` the value was “inactive”. In the case of `COc1ccc(N2CC(NS(=O)(=O)c3ccc4ccccc4c3)CC2=O)cc1` (stereo not given), the B-score entry is “inactive”. Turning to `COc1ccc(C(=O)c2c(C)oc3cc([N+](=O)[O-])c(O)c([N+](=O)[O-])c23)cc1`, the B-score entry is “inactive”. Under `Cc1sc2ncnc(N3CCC(C(=O)Nc4nc5ccc(Cl)cc5s4)CC3)c2c1C` stands “inactive”; under `COc1ccc2c(c1)[C@H]1[C@H](CO2)[C@H](c2ccccc2)[C@]2(C)C(=O)Nc3cc(F)c(F)cc3C(=O)N12`, “inactive”. As for `CCOc1ccc(/C=C2\SC(=S)N(NC(=O)c3ccncc3)C2=O)cc1OC`, the B-score was -5.15 (active).

Turning to `O=C(O/N=C(/c1ccccc1)c1ccncc1)c1ccccc1[N+](=O)[O-]`, the B-score is -5.03 (active). Consider `CN(Cc1ccccc1)CC(O)COc1ccc(CNCc2cc3ccccc3s2)cc1` (stereo not given), for which the B-score was -5.57 (active). Under `COCC(=O)Nc1c(C(=O)N2CCCC2)oc2ccccc12` stands “inactive”; under `O=C(NCC(c1ccco1)N1CCc2ccccc2C1)c1ccccc1Cl` (stereo not given), “inactive”; under `COc1ccc(NC(=O)CN2C(=O)CSc3ccc(S(=O)(=O)N4CCC(C)CC4)cc32)cc1`, “inactive”. Under `O=C(NCc1ccc(Cl)cc1)C(=O)NCC1CCCN1S(=O)(=O)c1cccs1` (stereo not given) stands “inactive”. For `C=C(C)CNC(=O)c1ccc(OC2CCN(C(=O)COC)CC2)cc1` the value was “inactive”; for `CN(CC(=O)Nc1cccc(F)c1)C(=O)C1=COCCO1`, “inactive”; for `CCCNC(=O)CCn1cc(-c2ccc(OC)cc2)nc1CCN`, “inactive”.

Take `Cc1[nH]c2ccccc2c1C(=O)CN1CC(C)CC(C)C1` (stereo not given): the B-score result is “inactive”. For `Nc1c(-c2ccccc2)nnn1Cc1ccccc1` the value was “inactive”. For `COc1ccc(NC(=O)c2sc(N)nc2-c2ccccc2)cc1` the value was -8.57 (active); for `CN1C(C(=O)NCc2ccco2)CC2Cn3c(nc4ccccc43)C21` (stereo not given), “inactive”. Take `CC(C)OC(=O)Cn1nc(C(F)(F)F)c2c1CCCC2`: the B-score result was “inactive”.

As for `CCOC(=O)NC(=O)/C(C#N)=C\c1ccccc1`, the B-score entry is “inactive”. For `Cc1c2cnn(CC(=O)NCCCN3CC(C)CC(C)C3)c(=O)c2c(C)n1Cc1ccc(Cl)cc1` (stereo not given) the value was “inactive”; for `Cc1ccccc1NC(=O)COc1cccc2c1CCNC2=O`, “inactive”. Under `COc1ccc(/C=C(\C#N)C(=O)NCCCn2ccnc2)cc1` stands “inactive”; under `O=C(NCCc1ccco1)C(=O)NCCC1CCCCN1S(=O)(=O)c1ccccc1` (stereo not given), “inactive”; under `C/C(=N\N=C(N)N)c1ccc(Cl)cc1`, -9.9 (active). In the case of `CCCCn1c(N)c(N(CC(C)C)C(=O)c2ccc(Br)o2)c(=O)[nH]c1=O`, the B-score result is “inactive”.

As to `COc1ccc(C(CNC(=O)c2cccc(NS(=O)(=O)c3ccc(C)c(F)c3)c2)N2CCCC2)cc1` (stereo not given), the B-score was -5.37 (active).

`Cc1cc(C)c(S(=O)(=O)N2CCCC2CNC(=O)c2ccc3c(c2)OCO3)c(C)c1` (stereo not given): the B-score entry is “inactive”.

Consider `CC(=O)c1ccc(Oc2cc(C)nc(-n3nc(C)cc3C)n2)cc1`, for which the B-score was -5.97 (active).

On to `CC(=O)c1c(C)[nH]c(C(=O)COC(=O)CCOc2ccc(C)cc2)c1C`, for which the B-score entry was “inactive”.

Take `CC(C)c1ccc(NC(=O)C2CCCN(S(=O)(=O)c3cccnc3)C2)cc1` (stereo not given): the B-score result was “inactive”.

`CSc1nnc(NC(=O)c2nc(S(=O)(=O)Cc3ccc(C)cc3)ncc2Cl)s1`: the B-score result is “inactive”.

On to `Cc1ccc(C(=O)NNC(=O)c2ccncc2)cc1S(=O)(=O)N1CCCCC1`, for which the B-score result is “inactive”. For `Cc1nc2sc3c(c2c(=O)n1NC(=O)CCl)CCCC3`, the B-score result was “inactive”. For the molecule `O=C(Nc1ccc(F)c(Cl)c1)C1CCN(S(=O)(=O)c2cccnc2)CC1`, the B-score is -5.54 (active). Under `COc1ccccc1C(=O)NC(CCSC)C(=O)N1CCN(C/C=C/c2ccccc2)CC1` (stereo not given) stands “inactive”; under `COc1cc(C(=O)NCC(=O)N2CC=C(c3ccccc3)CC2)cc(OC)c1OC`, “inactive”. `Cn1c2ccccc2c(=O)c2c(O)cccc21`: the B-score was -5.96 (active). In the case of `O=C1/C(=C/c2ccc(F)cc2)SC(=S)N1CCCC(=O)N1CCCCC1CCO` (stereo not given), the B-score result was “inactive”. For the molecule `COc1ccc(C(=O)N[C@H](C(=O)NCc2ccccc2)C(C)C)cc1`, the B-score result was “inactive”. Take `CCN1CN(Cc2ccccc2)CNC1=S`: the B-score entry was “inactive”.

On to `Cc1c(Cl)cccc1NC(=O)Nc1ccc(C(=O)N2CCCC2)cc1`, for which the B-score entry was “inactive”. Regarding `CNCC(O)c1ccc(O)c(O)c1` (stereo not given), the B-score was -5.02 (active). Consider `Cc1ccccc1Nc1c([N+](=O)[O-])ccc2nonc12`, for which the B-score result was “inactive”. Take `Cc1cc(C(=O)OCC(=O)NCc2ccco2)c(C)n1-c1ccccc1`: the B-score is -10 (active).

For `CN1CCN(S(=O)(=O)c2cccc(C(=O)O)c2)CC1`, the B-score entry is “inactive”. For `COc1cc(OC)cc(C(=O)Nc2ccc(S(=O)(=O)Nc3cc(C)on3)cc2)c1` the value was “inactive”; for `CCN1C(=O)[C@H]2[C@@H](c3ccc(SC4CCCCC4)c(OC)c3)N[C@@](Cc3ccccc3)(C(=O)OC)[C@H]2C1=O`, “inactive”; for `COc1ccc(S(=O)(=O)N2CCCCCC2)cc1C(=O)N(C)Cc1cccc(OC)c1OC`, “inactive”. Turning to `O=C(CCCCCN1C(=O)c2cccc3cccc(c23)C1=O)NCc1ccco1`, the B-score entry was “inactive”.

For the molecule `Cn1cccc1/C=C1\SC(=S)N(NC(=O)c2ccc(Cl)cc2)C1=O`, the B-score entry is “inactive”. As for `N=c1n(Cc2ccc(Cl)cc2)c2ccccc2n1CC(O)c1ccco1` (stereo not given), the B-score was -5.25 (active). For `CC(C)C[C@H](CO)Nc1nc(N(C)c2cccc(Cl)c2)c2ncn(C(C)C)c2n1` the value was “inactive”. For `CCOCCCN(C)C1CCN(C(=O)c2oc3ccccc3c2NC(=O)COc2cccc(C)c2)CC1` the value was -6.44 (active); for `Cc1ccc(S(=O)(=O)NC(C)C(=O)NCc2ccc(Cl)cc2)cc1` (stereo not given), “inactive”. In the case of `Cc1ccc2c(C)c(C(=O)N3CCC(N4CCC(C(=O)NC5CC5)CC4)CC3)oc2c1`, the B-score is -8.96 (active). Under `COc1ccc(N(CC(=O)N2CCCCCC2)S(=O)(=O)c2ccccc2)cc1` stands “inactive”.

For `Cc1cccc(Nc2nc(NCCO)nc(N3CCCC3)n2)c1`, the B-score entry is “inactive”. Take `CCCCCCc1cc2cc(-c3nnc(-c4ccccc4)o3)c(=O)oc2cc1O`: the B-score result was “inactive”. Under `CCN1C(=O)[C@H]2[C@@H](c3ccc(-c4ccc(F)cc4)cc3)N[C@@](Cc3ccccc3)(C(=O)OC)[C@H]2C1=O` stands “inactive”; under `FC(F)(F)c1ccc2c3n(nc2c1)CCN=C3c1ccc(Cl)cc1`, “inactive”. Consider `N#Cc1ccc(C(=O)Nc2cccc3cccnc23)c(F)c1`, for which the B-score is -5.02 (active).

Regarding `CCOC(=O)c1nnn2c3ccccc3c(=O)n(C)c12`, the B-score result was “inactive”. For `O=C(O)Cc1ccc(NCc2ccccc2Cl)cc1` the value was “inactive”. Take `CCOC(=O)N1CCN(C(=O)c2ccc(CN(c3ccc(C)c(C)c3)S(C)(=O)=O)cc2)CC1`: the B-score is -6.25 (active). For the molecule `Cc1ccc2c(C)c(C(=O)N3CCN(c4ccncc4)CC3)oc2c1C`, the B-score result is “inactive”. Turning to `Cc1cc(C)n(-c2nc(SCC(=O)N3CCCC3)c3c4c(sc3n2)CCCC4)n1`, the B-score result was “inactive”. Under `COc1ccc(NC(=O)CN(C)C(=O)c2cccc(S(=O)(=O)N3CCN(c4ccccc4)CC3)c2)cc1` stands “inactive”; under `COc1ccc(OCCC(=O)c2ccc(OC)cc2)cc1`, “inactive”.

Turning to `COc1ccccc1NC(=O)C(C)OC(=O)c1ccc(-n2cnnn2)cc1` (stereo not given), the B-score result was “inactive”.

Turning to `CCOc1ccc(CCNC(=O)COC(=O)c2c(OC)cccc2OC)cc1OCC`, the B-score entry was “inactive”. `Cc1ccc(-c2cc(=O)[nH]c(NCc3ccccc3)n2)cc1`: the B-score entry is “inactive”. Under `COC(=O)CN1C(=S)N(c2ccccc2)C(=O)C1CC(=O)Nc1ccc(Cl)cc1` (stereo not given) stands “inactive”; under `O=C(Nc1nonc1-c1ccc(Cl)cc1)c1ccco1`, -5.55 (active). As for `CN(C)CCn1c2c(c(SCC(=O)NCc3ccccc3)nc1=O)CCC2`, the B-score result is “inactive”. For `COC(=O)c1ccccc1NC(=O)CSc1nc2c(c(=O)[nH]1)CCC2` the value was “inactive”; for `CCOc1ccc(C(=O)Nc2ccc(S(=O)(=O)Nc3cc(C)on3)cc2)cc1`, “inactive”. Turning to `C=CCOc1cccc(C2C(C(=O)c3ccc(C)o3)=C(O)C(=O)N2CCCn2ccnc2)c1` (stereo not given), the B-score entry was “inactive”.

Turning to `Cc1ccc(C)c(C(=O)N2CCC(n3nccc3NC(=O)C3CC3)CC2)c1`, the B-score entry is “inactive”. As for `O=C(NCC(c1cccs1)N1CCOCC1)c1cc(Cl)ccc1[N+](=O)[O-]` (stereo not given), the B-score entry was “inactive”. For `CS(=O)(=O)N1CCN(c2ccc(C(=O)NC3C4CC5CC(C4)CC3C5)cc2[N+](=O)[O-])CC1` (stereo not given) the value was “inactive”.

The values above are taken from PubChem BioAssay AID488975 (Johns Hopkins Ion Channel Center, 2010).
